For eight compounds, growth results are on record in PubChem BioAssay (NCI).

Among the test systems are SR leukemia; RPMI-8226 leukemia; OVCAR-8 ovarian; OVCAR-5 ovarian; OVCAR-4 ovarian; SK-OV-3 ovarian; IGROV1 ovarian; OVCAR-3 ovarian; HS 578T breast; NCI/ADR-RES ovarian; T-47D breast; BT-549 breast; MDA-MB-435 melanoma; SW-620 colon; MCF7 breast; HCT-116 colon; HCC-2998 colon; KM12 colon.
Holding throughout (assay): NCI-60 one-dose screen, 48 h (100 = growth as untreated, 0 = no growth, -100 = all killed)
Common to all, as to conditions: 10 µM unless noted

The structures appear in SMILES notation. Where “and” joins values, the source holds several entries; their conditions need not be identical. Identical values can stand only once. The panel holds about 83,000 compounds, 20% with a hit somewhere; the sample as a whole holds those more often.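 Step 1: grow cells in 96-well plates. Step 2: add test compound at a single concentration. Step 3: incubate 48 h. Step 4: record percent growth.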 Calls of active or inactive are those of the source. Rule for the calls: active = growth percent below 10; inactive = the rest.

On to `O=c1nc(Nc2ccc([N+](=O)[O-])cc2O)sc2ccccc12`, for which the growth is 24.2% (inactive) in the test on SR leukemia; 3.35% (active) in the test on RPMI-8226 leukemia; 24.1% (inactive) with OVCAR-8 ovarian; 47.4% (inactive) with OVCAR-5 ovarian; 36.9% (inactive) in the test with OVCAR-4 ovarian; 49.2% (inactive) in the test with SK-OV-3 ovarian. The growth was 33.2% (inactive) in the test on IGROV1 ovarian; 14% (inactive) in the test on OVCAR-3 ovarian; 27.4% (inactive) with HS 578T breast; 22.5% (inactive) in the test with NCI/ADR-RES ovarian; 31.1% (inactive) in the test with T-47D breast; 50.6% (inactive) in the test on BT-549 breast. The growth in the test with MDA-MB-435 melanoma is -42.9% (active); in the test with SW-620 colon, 22.3% (inactive); in the test with MCF7 breast it was 18.1% (inactive); with HCT-116 colon, 20.2% (inactive); in the test on HCC-2998 colon, 62.4% (inactive); with KM12 colon, 23.9% (inactive).

Take `CNC(=O)c1cc(-c2ccc(NC(=S)Nc3cccc(C(F)(F)F)c3)cc2)nc2cccnc12`: the growth in the test with SR leukemia is 80.8% (inactive); in the test with RPMI-8226 leukemia it was 95.2% (inactive); in the test with OVCAR-8 ovarian, 93.9% (inactive); in the test with OVCAR-5 ovarian, 102% (inactive); with OVCAR-4 ovarian, 96.6% (inactive); in the test with SK-OV-3 ovarian, 105% (inactive). The growth in the test on IGROV1 ovarian is 103% (inactive); with OVCAR-3 ovarian, 109% (inactive); with HS 578T breast it was 105% (inactive); in the test on NCI/ADR-RES ovarian, 95.3% (inactive); in the test with T-47D breast, 102% (inactive); in the test on BT-549 breast it was 104% (inactive). Moreover, the growth in the test with MDA-MB-435 melanoma is 95.9% (inactive); in the test with SW-620 colon, 96.8% (inactive); with MCF7 breast, 80.3% (inactive); in the test on HCT-116 colon, 103% (inactive); with HCC-2998 colon it was 116% (inactive); with KM12 colon, 98.8% (inactive).

On to `O=c1[nH][nH]c(-c2ccc(F)cc2)c1-c1nc2ccccc2s1`, for which the growth in the test on SR leukemia is 103% (inactive); in the test with RPMI-8226 leukemia it was 97.4% (inactive); in the test on OVCAR-8 ovarian, 100% (inactive); in the test with OVCAR-5 ovarian, 95.9% (inactive); with OVCAR-4 ovarian, 106% (inactive); in the test with SK-OV-3 ovarian, 88.6% (inactive). The growth in the test with IGROV1 ovarian is 86.8% (inactive); in the test with OVCAR-3 ovarian, 108% (inactive); with HS 578T breast, 96.9% (inactive); in the test on NCI/ADR-RES ovarian it was 86.8% (inactive); with T-47D breast it was 87.7% (inactive); with BT-549 breast, 98.8% (inactive). For the same compound, the growth in the test with MDA-MB-435 melanoma is 104% (inactive); with SW-620 colon it was 105% (inactive); in the test with MCF7 breast, 81.2% (inactive); in the test on HCT-116 colon it was 93.2% (inactive); in the test on HCC-2998 colon it was 107% (inactive); with KM12 colon, 105% (inactive).

As for `C=C1CCc2nc(SCC(=O)O)ccc2N1`, the growth with SR leukemia was 115% (inactive); in the test with RPMI-8226 leukemia, 114% (inactive); in the test on OVCAR-8 ovarian, 105% (inactive); in the test with OVCAR-5 ovarian, 97.1% (inactive); in the test with OVCAR-4 ovarian, 104% (inactive); in the test on SK-OV-3 ovarian, 98.8% (inactive). Moreover, the growth in the test with IGROV1 ovarian was 104% (inactive); in the test with OVCAR-3 ovarian, 117% (inactive); in the test with HS 578T breast, 101% (inactive); in the test with NCI/ADR-RES ovarian, 98.8% (inactive); in the test with T-47D breast it was 98.5% (inactive); with BT-549 breast, 114% (inactive). Moreover, the growth with MDA-MB-435 melanoma was 101% (inactive); in the test with SW-620 colon, 106% (inactive); in the test with MCF7 breast it was 99.5% (inactive); in the test with HCT-116 colon it was 98% (inactive); in the test on HCC-2998 colon it was 103% (inactive); with KM12 colon, 102% (inactive).

As to `C#C[C@]1(O)CC[C@H]2[C@@H]3CC=C4c5sc(Nc6cc(Cl)ccc6OC)nc5CC[C@]4(C)[C@H]3CC[C@@]21C`, the growth in the test on SR leukemia is 3.9% (active); in the test on RPMI-8226 leukemia it was -35.1% (active); in the test on OVCAR-8 ovarian it was 52.5% (inactive); in the test with OVCAR-5 ovarian it was 67.5% (inactive); in the test with OVCAR-4 ovarian, 52.5% (inactive); in the test on SK-OV-3 ovarian, -6.24% (active). The growth with IGROV1 ovarian was 43.5% (inactive); in the test with OVCAR-3 ovarian it was 25.3% (inactive); in the test with HS 578T breast, -7.86% (active); with NCI/ADR-RES ovarian it was 56.4% (inactive); with T-47D breast it was 31.2% (inactive); with BT-549 breast, 3.68% (active). Further, the growth was -0.171% (active) in the test on MDA-MB-435 melanoma; -20.7% (active) with SW-620 colon; -15.1% (active) in the test on MCF7 breast; 7.63% (active) in the test on HCT-116 colon; 54.3% (inactive) in the test on HCC-2998 colon; 31.9% (inactive) in the test with KM12 colon.

`CN(C)CCCOc1ccc(C(=C(c2ccccc2)C2CCCC2)c2ccc(OCCCN(C)C)cc2)cc1`: the growth in the test with SR leukemia is -37% (active); in the test on RPMI-8226 leukemia it was -32.1% (active); with OVCAR-8 ovarian it was -84.2% (active); in the test on OVCAR-5 ovarian it was -92.9% (active); in the test with OVCAR-4 ovarian, -89.4% (active); in the test with SK-OV-3 ovarian it was -86.4% (active). Also, the growth is -84.7% (active) in the test with IGROV1 ovarian; -91.7% (active) in the test with OVCAR-3 ovarian; -60.7% (active) with HS 578T breast; -80% (active) in the test with NCI/ADR-RES ovarian; -76.6% (active) in the test on T-47D breast; -83.3% (active) in the test on BT-549 breast. Besides, the growth was -62.8% (active) in the test with MDA-MB-435 melanoma; -34.2% (active) with SW-620 colon; -65.8% (active) with MCF7 breast; -44.7% (active) in the test on HCT-116 colon; -83.9% (active) in the test with HCC-2998 colon; -96.9% (active) with KM12 colon.

As for `CCOC(=O)C1=C(C)NC(C)=C(C(=O)OCc2ccccc2)C1c1cccc(C#N)c1` (centres undefined), the growth with SR leukemia was 21.7% (inactive); with RPMI-8226 leukemia it was 32.3% (inactive); in the test on OVCAR-8 ovarian it was 48% (inactive); in the test on OVCAR-5 ovarian, 61.3% (inactive); in the test with OVCAR-4 ovarian, 71.5% (inactive); with SK-OV-3 ovarian, 75.1% (inactive). Moreover, the growth with IGROV1 ovarian was 42.1% (inactive); in the test on OVCAR-3 ovarian, 23.6% (inactive); with HS 578T breast, 40.2% (inactive); in the test with NCI/ADR-RES ovarian, 22.7% (inactive); in the test on T-47D breast, 27% (inactive); with BT-549 breast it was 31.7% (inactive). Besides, the growth was -10.4% (active) in the test with MDA-MB-435 melanoma; 29.7% (inactive) in the test on SW-620 colon; 21.2% (inactive) in the test on MCF7 breast; 13.2% (inactive) in the test with HCT-116 colon; 70.8% (inactive) in the test with HCC-2998 colon; 25.5% (inactive) in the test with KM12 colon.

On to `COc1cc(-c2nc(-c3ccccc3)[nH]c2-c2ccnc(NCCCNS(=O)(=O)c3ccc(C(F)(F)F)cc3)n2)ccc1Cl`, for which the growth with SR leukemia was 9.32% (active) and 35.8% (inactive); in the test with RPMI-8226 leukemia it was 12.5% (inactive) and 31.6% (inactive); in the test with OVCAR-8 ovarian, 53.2% (inactive) and 40.2% (inactive); with OVCAR-5 ovarian, 103% (inactive) and 84.4% (inactive); in the test with OVCAR-4 ovarian it was 41.6% (inactive) and 39.1% (inactive); in the test with SK-OV-3 ovarian, 99.5% (inactive) and 55.1% (inactive). Besides, the growth is 59.6% (inactive) and 51.8% (inactive) with IGROV1 ovarian; 33.6% (inactive) and 39.6% (inactive) in the test on OVCAR-3 ovarian; 58.8% (inactive) and 71.9% (inactive) in the test on HS 578T breast; 13.8% (inactive) and 32.4% (inactive) in the test with NCI/ADR-RES ovarian; 44.2% (inactive) and 21.1% (inactive) in the test with T-47D breast; 44.7% (inactive) and 67.2% (inactive) with BT-549 breast. Further, the growth is 29.4% (inactive) and 27.5% (inactive) in the test on MDA-MB-435 melanoma; 46.8% (inactive) and 55.9% (inactive) with SW-620 colon; 9.62% (active) and 18.3% (inactive) in the test on MCF7 breast; 16.3% (inactive) and 17.4% (inactive) with HCT-116 colon; 48.5% (inactive) and 51% (inactive) with HCC-2998 colon; 25% (inactive) and 32.5% (inactive) in the test with KM12 colon.
